Results published in the supplement of paper PMC10849652.
Targets with a hit are over-represented here; the source holds about 8,800 in all. About 0.5% of all pairs of compound and target were hits. Unmarked numbers belong to inactive results.

Tests used:
Test in all cases: log2 fold change, soluble protein after heating vs DMSO (PISA); higher = thermal stabilisation; K562 lysate, 10 uM; active = over 0.2 and 3.5 SD of the protein, either way, in both replicates (recomputed)
[1] = compound: NCC(=O)Nc1ccc(-n2nc(C(F)(F)F)cc2-c2ccc3c(ccc4ccccc43)c2)cc1
How it was run: (§1)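 Pellets of K562 cells were dounce-homogenised in PBS pH 7.4 with 1 mM MgCl2, and the crude extract was held at 1 mg/mL protein for a 30 min treatment with 10 μM compound. Aliquots were heated for 3 min over 48°C-58°C and pooled before NP-40 was added to 0.5% at 4°C. The supernatant from 21,000xg for 90 min was quantified by TMTpro 16plex LC-MS/MS with channel sums equalised. Values are reported from duplicates as log-two fold change in thermal stability relative to solvent controls.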

vorinostat = compound: O=C(CCCCCCC(=O)Nc1ccccc1)NO [vorinostat]
How it was run: as §1

silmitasertib = compound: O=C(O)c1ccc2c(c1)nc(Nc1cccc(Cl)c1)c1ccncc12 [silmitasertib]
How it was run: as §1

[2] = compound: O=C1NC(=O)C(c2cnc3ccccn23)=C1c1cn2c3c(cc(F)cc13)CN(C(=O)N1CCCCC1)CC2
How it was run: as §1

entospletinib = compound: c1cn2cc(-c3ccc4cn[nH]c4c3)nc(Nc3ccc(N4CCOCC4)cc3)c2n1 [entospletinib]
How it was run: as §1

UniProt Q13616, sequence (Q13616 whole entry, looked up): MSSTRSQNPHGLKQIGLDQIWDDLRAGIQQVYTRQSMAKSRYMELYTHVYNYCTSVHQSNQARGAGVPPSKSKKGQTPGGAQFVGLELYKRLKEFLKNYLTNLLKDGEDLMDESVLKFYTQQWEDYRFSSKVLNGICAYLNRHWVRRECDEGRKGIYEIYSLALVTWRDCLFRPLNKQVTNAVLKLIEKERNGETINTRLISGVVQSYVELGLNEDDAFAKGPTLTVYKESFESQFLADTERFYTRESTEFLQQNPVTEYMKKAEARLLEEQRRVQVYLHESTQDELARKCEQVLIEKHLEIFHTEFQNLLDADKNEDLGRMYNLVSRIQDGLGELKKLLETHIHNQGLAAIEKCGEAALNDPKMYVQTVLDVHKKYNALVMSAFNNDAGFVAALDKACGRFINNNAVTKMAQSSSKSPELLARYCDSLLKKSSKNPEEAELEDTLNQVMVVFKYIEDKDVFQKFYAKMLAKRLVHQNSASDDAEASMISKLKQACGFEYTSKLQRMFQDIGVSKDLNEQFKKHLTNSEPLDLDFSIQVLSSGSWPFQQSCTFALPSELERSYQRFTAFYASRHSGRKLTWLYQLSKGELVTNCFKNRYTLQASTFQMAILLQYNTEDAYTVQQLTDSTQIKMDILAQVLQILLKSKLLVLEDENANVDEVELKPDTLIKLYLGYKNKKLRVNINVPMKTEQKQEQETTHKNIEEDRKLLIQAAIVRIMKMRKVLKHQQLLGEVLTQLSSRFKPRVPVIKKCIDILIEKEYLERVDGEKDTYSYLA
UniProt O60716, sequence (O60716 whole entry, looked up): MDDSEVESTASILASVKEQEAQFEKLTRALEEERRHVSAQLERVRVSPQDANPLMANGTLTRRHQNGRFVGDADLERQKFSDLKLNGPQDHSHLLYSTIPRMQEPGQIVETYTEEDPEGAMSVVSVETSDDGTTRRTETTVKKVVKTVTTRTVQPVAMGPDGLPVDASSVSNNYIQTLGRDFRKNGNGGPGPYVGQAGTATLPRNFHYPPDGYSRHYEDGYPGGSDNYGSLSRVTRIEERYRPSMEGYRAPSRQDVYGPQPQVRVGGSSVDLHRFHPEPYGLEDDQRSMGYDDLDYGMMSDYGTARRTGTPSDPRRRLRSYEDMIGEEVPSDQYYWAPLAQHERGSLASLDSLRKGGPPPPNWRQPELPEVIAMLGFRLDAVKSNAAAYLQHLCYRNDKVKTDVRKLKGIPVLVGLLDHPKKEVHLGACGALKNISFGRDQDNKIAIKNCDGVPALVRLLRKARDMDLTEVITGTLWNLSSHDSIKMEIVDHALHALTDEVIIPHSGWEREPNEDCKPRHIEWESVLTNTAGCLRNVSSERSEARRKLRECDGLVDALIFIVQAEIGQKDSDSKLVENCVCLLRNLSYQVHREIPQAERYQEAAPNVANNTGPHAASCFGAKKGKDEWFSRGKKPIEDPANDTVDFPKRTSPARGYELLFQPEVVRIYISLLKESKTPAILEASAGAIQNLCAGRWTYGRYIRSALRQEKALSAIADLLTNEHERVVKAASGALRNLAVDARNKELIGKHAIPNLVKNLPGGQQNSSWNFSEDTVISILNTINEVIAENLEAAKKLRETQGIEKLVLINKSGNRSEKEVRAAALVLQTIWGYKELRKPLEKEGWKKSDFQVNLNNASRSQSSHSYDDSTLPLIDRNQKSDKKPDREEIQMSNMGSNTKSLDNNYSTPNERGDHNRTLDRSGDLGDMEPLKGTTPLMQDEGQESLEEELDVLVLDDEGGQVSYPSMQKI
UniProt Q5RI15, sequence (Q5RI15 whole entry, looked up): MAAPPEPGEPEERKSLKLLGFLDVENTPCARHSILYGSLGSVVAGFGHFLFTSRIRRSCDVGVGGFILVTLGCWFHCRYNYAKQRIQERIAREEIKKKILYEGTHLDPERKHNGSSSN
UniProt Q9Y315, sequence (Q9Y315 whole entry, looked up): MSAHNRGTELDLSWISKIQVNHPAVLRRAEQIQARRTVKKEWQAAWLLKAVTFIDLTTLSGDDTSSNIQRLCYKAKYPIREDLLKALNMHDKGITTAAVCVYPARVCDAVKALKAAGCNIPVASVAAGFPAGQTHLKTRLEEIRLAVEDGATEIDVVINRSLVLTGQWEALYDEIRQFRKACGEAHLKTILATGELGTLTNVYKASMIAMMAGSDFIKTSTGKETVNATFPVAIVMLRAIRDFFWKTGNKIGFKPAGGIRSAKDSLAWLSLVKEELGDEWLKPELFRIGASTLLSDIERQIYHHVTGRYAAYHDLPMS
UniProt Q6ZPD9, sequence (Q6ZPD9 whole entry, looked up): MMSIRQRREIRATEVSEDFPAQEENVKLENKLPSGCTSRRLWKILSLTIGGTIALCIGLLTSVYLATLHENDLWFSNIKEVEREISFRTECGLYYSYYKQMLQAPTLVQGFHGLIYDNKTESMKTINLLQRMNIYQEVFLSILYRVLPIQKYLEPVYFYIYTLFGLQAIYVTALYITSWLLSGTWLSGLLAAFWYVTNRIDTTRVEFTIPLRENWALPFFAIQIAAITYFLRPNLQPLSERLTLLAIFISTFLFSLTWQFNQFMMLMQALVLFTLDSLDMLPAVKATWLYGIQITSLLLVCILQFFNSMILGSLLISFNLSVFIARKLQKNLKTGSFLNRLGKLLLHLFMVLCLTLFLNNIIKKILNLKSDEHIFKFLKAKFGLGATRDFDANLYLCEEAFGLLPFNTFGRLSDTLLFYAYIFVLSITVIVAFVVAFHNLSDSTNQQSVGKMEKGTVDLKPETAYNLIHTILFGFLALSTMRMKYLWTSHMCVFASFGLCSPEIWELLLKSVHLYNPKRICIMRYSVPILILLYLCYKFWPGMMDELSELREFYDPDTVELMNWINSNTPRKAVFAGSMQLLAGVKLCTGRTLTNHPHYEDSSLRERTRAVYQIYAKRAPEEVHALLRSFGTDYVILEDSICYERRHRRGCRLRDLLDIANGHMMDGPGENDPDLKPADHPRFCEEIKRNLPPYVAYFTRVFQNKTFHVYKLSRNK
UniProt Q9UHD1, sequence (Q9UHD1 whole entry, looked up): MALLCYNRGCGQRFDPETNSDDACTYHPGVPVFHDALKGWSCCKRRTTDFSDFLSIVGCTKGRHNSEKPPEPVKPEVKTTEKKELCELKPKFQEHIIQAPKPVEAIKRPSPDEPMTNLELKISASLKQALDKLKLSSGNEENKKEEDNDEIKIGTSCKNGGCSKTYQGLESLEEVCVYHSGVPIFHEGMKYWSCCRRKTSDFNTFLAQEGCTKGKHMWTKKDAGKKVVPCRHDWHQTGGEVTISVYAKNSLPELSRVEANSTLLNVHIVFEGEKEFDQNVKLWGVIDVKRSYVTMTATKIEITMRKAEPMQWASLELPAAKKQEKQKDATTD
UniProt Q6UWP2, sequence (Q6UWP2 whole entry, looked up): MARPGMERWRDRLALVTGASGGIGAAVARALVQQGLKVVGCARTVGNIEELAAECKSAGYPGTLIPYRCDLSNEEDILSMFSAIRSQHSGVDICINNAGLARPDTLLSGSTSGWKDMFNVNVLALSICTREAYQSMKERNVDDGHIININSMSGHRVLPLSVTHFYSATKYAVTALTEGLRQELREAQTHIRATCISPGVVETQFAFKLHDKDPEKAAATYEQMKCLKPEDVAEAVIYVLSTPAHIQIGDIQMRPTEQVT
UniProt P57737, sequence (P57737 whole entry, looked up): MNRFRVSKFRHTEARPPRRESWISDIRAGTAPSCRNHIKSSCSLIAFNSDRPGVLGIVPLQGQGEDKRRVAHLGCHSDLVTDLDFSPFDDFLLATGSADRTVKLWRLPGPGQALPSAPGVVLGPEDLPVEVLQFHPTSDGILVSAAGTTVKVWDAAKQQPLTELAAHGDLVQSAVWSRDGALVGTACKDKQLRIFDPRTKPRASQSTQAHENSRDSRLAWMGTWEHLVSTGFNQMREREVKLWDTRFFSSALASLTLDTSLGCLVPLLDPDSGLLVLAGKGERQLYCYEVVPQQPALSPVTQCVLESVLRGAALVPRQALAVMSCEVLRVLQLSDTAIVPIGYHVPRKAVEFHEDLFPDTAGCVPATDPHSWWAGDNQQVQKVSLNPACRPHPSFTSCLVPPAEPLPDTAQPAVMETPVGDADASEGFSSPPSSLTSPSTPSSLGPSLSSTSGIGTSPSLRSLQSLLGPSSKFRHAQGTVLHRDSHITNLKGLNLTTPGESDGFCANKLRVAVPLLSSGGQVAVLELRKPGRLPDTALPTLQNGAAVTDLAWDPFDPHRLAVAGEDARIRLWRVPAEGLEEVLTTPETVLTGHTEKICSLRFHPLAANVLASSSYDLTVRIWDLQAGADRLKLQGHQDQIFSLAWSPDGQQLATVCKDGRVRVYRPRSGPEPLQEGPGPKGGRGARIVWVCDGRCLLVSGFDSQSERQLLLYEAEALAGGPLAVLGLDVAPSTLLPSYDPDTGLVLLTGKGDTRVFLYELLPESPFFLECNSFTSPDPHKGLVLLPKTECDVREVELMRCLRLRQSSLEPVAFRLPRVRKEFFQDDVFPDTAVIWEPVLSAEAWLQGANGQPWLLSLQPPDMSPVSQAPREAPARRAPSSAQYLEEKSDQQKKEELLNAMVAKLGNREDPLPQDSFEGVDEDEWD
UniProt P61024, sequence (P61024 whole entry, looked up): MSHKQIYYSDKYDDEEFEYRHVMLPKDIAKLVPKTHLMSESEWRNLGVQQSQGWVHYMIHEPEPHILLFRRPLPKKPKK
UniProt Q96LJ7, sequence (Q96LJ7 whole entry, looked up): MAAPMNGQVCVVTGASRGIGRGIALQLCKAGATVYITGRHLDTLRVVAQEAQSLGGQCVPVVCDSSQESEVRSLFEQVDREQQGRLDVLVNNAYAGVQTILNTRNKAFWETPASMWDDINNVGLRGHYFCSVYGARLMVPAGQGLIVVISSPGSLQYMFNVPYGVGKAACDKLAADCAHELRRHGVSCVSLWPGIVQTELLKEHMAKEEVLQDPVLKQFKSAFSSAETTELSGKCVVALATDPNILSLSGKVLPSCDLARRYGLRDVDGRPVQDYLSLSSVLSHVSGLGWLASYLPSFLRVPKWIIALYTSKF

Target	log2 fold change [1]	log2 fold change (vorinostat)	log2 fold change (silmitasertib)	log2 fold change [2]	log2 fold change (entospletinib)
COX20 isoform 2 (UniProt Q5RI15)	-0.016	-0.079	0.011	-0.037	0.026
CMTM3 (UniProt Q96MX0)	0.05	-0.516 (active)	-0.004	-0.03	-0.004
CSNK1A1 (UniProt P48729)	0.001	-0.276 (active)	0.088	-0.044	0.017
DDX39A (UniProt O00148)	0.017	-0.383 (active)	0.017	0.036	-0.033
CORO7 isoform 3 (UniProt P57737)	-0.045	-0.176	0.042	0.004	0.005
DCP2 (UniProt Q8IU60)	-0.02	-0.446 (active)	-0.033	0.085	-0.001
CTNND1 isoform 3 (UniProt O60716)	-0.017	-0.371 (active)	0.034	-0.014	-0.005
COG6 (UniProt Q9Y2V7)	0.021	-0.254 (active)	0.072	0.09	0.026
DOCK10 (UniProt Q96BY6)	0	-0.07	0.143	-0.064	0.023
CLUH (UniProt O75153)	-0.011	0.404 (active)	0.071	0.033	0.01
CYP24A1 (UniProt Q07973)	0.187	0.119	0.019	0.081	0.002
CHORDC1 (UniProt Q9UHD1)	0.001	-0.014	-0.019	-0.009	0
CKS1B (UniProt P61024)	-0.059	0.115	-0.004	-0.076	-0.021
CUL1 (UniProt Q13616)	0.001	0.072	0.006	-0.007	0.009
DHRS11 (UniProt Q6UWP2)	-0.006	-0.255 (active)	-0.014	0.02	-0.011
DNAJC5 (UniProt Q9H3Z4)	0.02	0.101	-0.071	-0.03	0.019
DHRS1 (UniProt Q96LJ7)	-0.154	-0.561 (active)	-0.021	-0.055	-0.138
DERA (UniProt Q9Y315)	-0.015	0.063	-0.003	0.018	0
CSTF2 (UniProt P33240)	0.001	0.046	0.007	0.013	-0.045
COPZ1 isoform 4 (UniProt P61923)	-0.068	0.188	-0.032	0.163	-0.025
DPY19L3 (UniProt Q6ZPD9)	-0.085	0.219	0.108	0.035	-0.024
